# A selection: hits, their analogues and other compounds. The true share with any hit is near 3.7%.
# miR-21 reporter – qHTS Assay for Modulators of miRNAs and/orActivators of miR-21; HeLa miR-21 FLuc reporter, luciferase, 48 h; Potency, µM (titrated, usually from 38.3 µM), without a hit: top-dose activity change, positive = activation, most hits filed as activators; 340,000 tested, under 10 active; AID 2288, 2010;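 note: % of control where 0% means no effect; miR-21 action dims this reporter so a rising signal means less miR-21 action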
#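 HeLa cells endogenously expressing miR-21, stably carrying CMV-driven firefly luciferase with a downstream miR-21 binding site, 2000 cells/well. Titrations up to approximately 40 uM, 48 hours; luciferase luminescence read.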
# Nrf2 ARE act – qHTS of Nrf2 Activators. AREc32 ARE-luciferase reporter (MCF7-derived line), luminescence, 24 h. actives 0.31% (n = 410,000). Potency, µM (titrated, usually from 46.1 µM), for the others: top-dose activation, usual class: activators; note: potency is the fitted concentration of half-maximal effect; % of control where 0% means no effect; nearly all actives have a fitted effect of over 65% in size
#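 Reporter line AREc32 (ARE-Fluc), seeded overnight in OPTI-MEM with 5% FBS; compound pin-transferred, 24 hr at 37 deg C, 5% CO2; luminescent read-out.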
# ClpP mod – qHTS Assay for Activators of ClpP; purified B. subtilis ClpP, FRET peptide cleavage, 20 min; Potency, µM (series often up to 57.5 µM), for inactives: at the highest dose activity change, negative = active; actives 1.9% (n = 340,000); active = well fitted falling curve with a large enough effect; inconclusive = small, poorly fitted or top-dose-only effect; inactive = no such curve, though single readings can be large or run the other way; note: potency is the fitted concentration of half-maximal effect; the source files actives as falling curves though it sought activators and does not explain the sign; nearly all actives have a fitted effect of over 65% in size
# Target sequence (P80244 whole entry, looked up): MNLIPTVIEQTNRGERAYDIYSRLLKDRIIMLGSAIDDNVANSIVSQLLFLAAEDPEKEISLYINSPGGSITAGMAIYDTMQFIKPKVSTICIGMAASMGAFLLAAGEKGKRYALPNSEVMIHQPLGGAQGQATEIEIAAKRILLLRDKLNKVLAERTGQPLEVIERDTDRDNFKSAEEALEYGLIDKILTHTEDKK
#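 FRET quenching reversal measured ClpP activation: 10 microg/mL B. subtilis ClpP at pH 8 with the FRET-FV decapeptide, read at 430 nm after 320 nm excitation. The 20-min minus 0-min signal was scaled between DMSO/no-enzyme wells and ADEP (5.8 microM final).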
# Nrf2 inh – Nrf2 qHTS screen for inhibitors | A549 ARE-Fluc reporter, luciferase luminescence, 18-24 h | Potency, µM (doses to about 46 µM), for the others: at the highest dose activity change, negative = inhibition, hits mostly inhibitors | AID 504444, 2011 | actives 2.1% (n = 360,000); note: potency is the fitted concentration of half-maximal effect; % is set by controls: 0 for no effect and ±100 for the full control effect; nearly all actives have a fitted effect of over 60% in size
#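 A549 ARE_Fluc cells (5000/well, 5% FBS OPTI-MEM) pre-incubated 2 h, then treated with compounds 18-24 h at 37C/5% CO2 in concentration-response. CellTiter-Fluor viability read first; BugLite luciferase luminescence after 15 min at room temperature gives Nrf2 activity.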
# A549 tox-1 – Nrf2 qHTS screen for inhibitors: counterscreen for cytotoxicity. Potency, µM (top dose mostly 46 µM), without a hit: at the top dose activity change, negative = cytotoxicity, usual class: inhibitors. actives 0.16% (n = 390,000). A549 ARE-Fluc cells, CellTiter-Fluor viability, 18-24 h; note: potency is the fitted concentration of half-maximal effect; % is set by controls: 0 for no effect and ±100 for the full control effect
#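 A549 ARE-Fluc cells in 5% FBS OPTI-MEM, 5000 cells/well, rested 2 h then exposed to compounds in concentration-response for 18-24 h at 37 °C. Viability by CellTiter-Fluor fluorescence (Ex 405/Em 525) after 30 min; luciferase luminescence (BugLite, 15 min, RT) read afterwards.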
# IL-2 act – qHTS of IL-2 Activators | IL-2 activation reporter assay, cell-based qHTS; stimulated with anti-CD3/CD4/CD28 beads; in transgenic mouse T cells | activation, % (series mostly up to about 46 µM) | actives 0.065% (n = 360,000) | AID 652025, 2013; in the data active = activation above about 50%; inconclusive = mostly about 30% to 49%; note: 0% is about no effect
#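 Unstimulated transgenic mouse T cells, 750 per well, received compound and, after 60 minutes, anti-CD3/anti-CD4 bead plus anti-CD28 stimulation. EGFP and DsRed were quantified after 18 hours.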
# FLuc enzyme inh – Nrf2 qHTS screen for inhibitors: Purified Fluc Biochemical Counterscreen for Hit Validation | shares compounds with Nrf2 inh | purified firefly luciferase, luminescence inhibition | Potency, µM (top dose mostly 57.5 µM), without a hit: top-dose activity change, negative = inhibition, most hits filed as inhibitors | actives 4% (n = 1,400) | AID 720522, 2013; note: potency is the fitted concentration of half-maximal effect; % is set by controls: 0 for no effect and ±100 for the full control effect; nearly all actives have a fitted effect of over 65% in size
# Target sequence (P08659 whole entry, looked up): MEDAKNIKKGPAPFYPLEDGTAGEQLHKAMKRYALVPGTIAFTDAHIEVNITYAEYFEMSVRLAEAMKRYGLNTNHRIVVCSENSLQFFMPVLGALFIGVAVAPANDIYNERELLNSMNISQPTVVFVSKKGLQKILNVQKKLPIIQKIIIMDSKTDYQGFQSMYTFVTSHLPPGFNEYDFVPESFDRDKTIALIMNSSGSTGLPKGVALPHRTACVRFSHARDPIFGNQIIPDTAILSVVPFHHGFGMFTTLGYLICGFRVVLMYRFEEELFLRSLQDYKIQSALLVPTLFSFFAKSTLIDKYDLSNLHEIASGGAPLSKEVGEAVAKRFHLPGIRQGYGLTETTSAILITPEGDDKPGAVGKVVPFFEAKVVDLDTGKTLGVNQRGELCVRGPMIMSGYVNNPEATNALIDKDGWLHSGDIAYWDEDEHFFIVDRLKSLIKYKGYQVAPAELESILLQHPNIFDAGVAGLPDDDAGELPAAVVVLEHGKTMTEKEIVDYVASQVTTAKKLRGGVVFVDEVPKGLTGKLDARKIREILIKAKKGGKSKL
# A549 tox-2 – Nrf2 qHTS screen for inhibitors: A549 ARE-Fluc Cytotoxicity Counterscreen for Hit Validation | A549 ARE-Fluc cells, cytotoxicity counterscreen | Potency, µM (titrated, usually from 46.1 µM), for the others: top-dose activity change, negative = cytotoxicity, actives largely listed as inhibitors | actives 2% (n = 1,400) | shares compounds with Nrf2 inh;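 note: potency is the fitted concentration of half-maximal effect; cells exposed to compounds for 18 to 24 hours; % is set by controls: 0 for no effect and ±100 for the full control effect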
# ARE-Fluc inh – Nrf2 qHTS screen for inhibitors: Nrf2 A549 ARE-Fluc Confirmation Assay for Hit Validation; shares compounds with Nrf2 inh; A549 ARE-firefly luciferase reporter, luminescence; Potency, µM (highest dose often 46.1 µM), inactives show at the top dose activity change, negative = inhibition, usual class: inhibitors; actives 74% (n = 1,400); note: potency is the fitted concentration of half-maximal effect; % is set by controls: 0 for no effect and ±100 for the full control effect; nearly all actives have a fitted effect of over 65% in size
# Numbers without * were called inactive; ? = inconclusive; . = no result shown. Unless noted, calls come from the whole dose curve; as a rule, active = well fitted curve in the direction sought with a large enough effect; inconclusive = small, poorly fitted or top-dose-only effect, or another doubt; inactive = no such curve, though single readings can be large; an effect the other way counts as inactive or inconclusive.
SMILES,miR-21 reporter,Nrf2 ARE act,ClpP mod,Nrf2 inh,A549 tox-1,IL-2 act,FLuc enzyme inh,A549 tox-2,ARE-Fluc inh
COc1ccc(-c2nc(Cn3c(=O)cc(-c4ccccc4)c4c(C)nn(C)c43)c(C)o2)cc1OC,-3.8%,-0.1%,-0.5%,?,4.3%,.,.,.,.
CCN(CC)S(=O)(=O)c1ccc(C(=O)Nc2nnc(CSC)o2)cc1,8.8%,-0.7%,-1.1%,4.8%,1.1%,-0.1,.,.,.
Cc1ccc(-c2cc3cccc[n+]3cc2-c2ccc(C)cc2)cc1,?,3.3%,2.82µM*,3.26µM*,-16.9%,-3.9,0.9%,-11.7%,2.59µM*
O=C(N/N=C/c1ccc([N+](=O)[O-])s1)c1ccccc1Br,?,-2.6%,-16.8%,9.2µM*,?,1.2,?,-18.8%,5.8µM*
O=C(NC1CCN(Cc2ccccc2)CC1)c1ccc2c(c1)[nH]c(=O)n2Cc1ccc(F)cc1,-4.2%,6.9%,.,4.61µM*,?,0.5,0.5%,-15.5%,9.2µM*
Cc1ccc(/C=C/c2onc(C)c2S(=O)(=O)N2CCC(C(=O)NCC(C)c3ccccc3)CC2)cc1 (stereo unspecified),-0.3%,0.5%,0.2%,.,8.8%,.,.,.,.
c1ccc2c(c1)CCN(c1ncnc3c1[nH]c1ccccc13)C2,?,1.9%,20µM*,5.8µM*,-25.2%,-2.5,-24.4%,-10.2%,5.8µM*
O=C(COC(=O)c1cc([N+](=O)[O-])ccc1NCCO)c1ccc(Cl)cc1,-0.9%,0.1%,.,1.6%,0.4%,-0.7,.,.,.
CCOc1ccc(CCNc2ncnc3onc(C)c23)cc1OCC,25.0%,5.0%,2.2%,7.31µM*,0.6%,.,3.0%,-3.1%,?
Cc1ncoc1C(=O)NC1CCCc2c1cnn2-c1ccc(C(C)(C)C)cc1 (stereo unspecified),21.1%,-0.1%,-14.0%,2.31µM*,?,-3.2,?,-6.1%,5.17µM*
CC(C)(C)NC(=O)c1oc2ccccc2c1NC(=O)c1ccc(F)cc1,-6.7%,-0.5%,-5.4%,?,18.3%,.,.,.,.
CCOc1ccc(S(=O)(=O)NCc2ccncc2)cc1,21.8%,0.4%,-0.3%,0.411µM*,-29.4%,-3.7,-0.1%,-9.4%,0.651µM*
O=S(=O)(c1ccc2ccccc2c1)n1nc(-c2ccco2)nc1NCc1cccc(Cl)c1,0.0%,0.1%,-2.8%,-19.1%,3.4%,.,.,.,.
Cc1cc(S(=O)(=O)NCc2ccncc2)c(C)cc1Br,13.0%,0.0%,-0.9%,4.11µM*,-7.8%,-5.6,-0.9%,-4.0%,?
C=CCN1[C@@H](C(C)C)COCCS1(=O)=O,.,.,-1.2%,.,.,.,.,.,.
COc1ccc(N2CCN(C(=O)CN3CCN(c4nc(-c5ccc(F)cc5)cs4)CC3)CC2)cc1,-0.7%,0.0%,.,7.31µM*,?,-3.8,-5.4%,-16.0%,11.6µM*
CN1CCN(CCCNC(=O)c2cnn(-c3ccccc3)c2-n2cccc2)CC1,-5.7%,-0.3%,-2.6%,7.5%,5.3%,.,.,.,.
Cc1onc(-c2c(F)cccc2Cl)c1C(=O)Nc1nnc(C(F)(F)F)s1,29.0%,4.9%,-7.2%,1.46µM*,?,-1.5,-1.7%,-9.0%,0.116µM*
CN(C)C(=O)c1cn(-c2ccccc2)nc1-c1cc2ccccc2oc1=O,0.5%,0.4%,.,0.3%,-3.5%,0.0,.,.,.
O=C(Nc1nnc(C2CC2)s1)C1Cc2ccccc2CN1C(=O)c1ccco1 (stereo unspecified),-12.6%,7.4%,-1.8%,4.2%,-5.1%,-1.2,.,.,.
CCOC(=O)N/N=C/c1cn(CCCOc2ccc(C)cc2)c2ccccc12,10.1%,1.8%,-2.8%,9.6%,8.4%,-3.8,.,.,.
CCN(CC)S(=O)(=O)c1ccc(NC(=O)c2ccc(CN3CCOCC3)cc2)cc1,?,0.1%,-0.5%,3.66µM*,-4.2%,-1.8,1.3%,-7.1%,3.66µM*
Cc1ccc(S(=O)(=O)NCC(=O)NCc2ccncc2)cc1,-3.0%,0.1%,0.4%,1.8%,0.6%,-0.5,.,.,.
Cn1c(=O)c2[nH]c(CCCCCCCCc3nc4ccccc4[nH]3)nc2n(C)c1=O,.,5.8%,1.8%,8.2µM*,-20.9%,-1.0,-0.2%,-17.4%,.
Cc1csc2ncnc(NCCc3ccccn3)c12,7.1%,6.6%,0.2%,-20.2%,-15.3%,-0.8,.,.,.
SMILES,miR-21 reporter,Nrf2 ARE act,ClpP mod,Nrf2 inh,A549 tox-1,IL-2 act,FLuc enzyme inh,A549 tox-2,ARE-Fluc inh
CCOC(CCNC(=O)CCC(=O)Nc1ccc2nc(N3CCN(C)CC3)cc(C)c2c1)OCC,-2.9%,0.0%,.,5.3%,-0.9%,0.7,.,.,.
CCc1ccc(OC(C)c2nc(-c3ccc(-n4cccc4)cc3)no2)cc1 (stereo unspecified),-3.7%,0.0%,?,8.2µM*,8.9%,.,0.6%,3.0%,8.2µM*
Oc1cccc2c(CC(O)c3c[nH]c4ccccc34)ccnc12 (stereo unspecified),.,.,-3.1%,.,.,.,-14.7%,-29.0%,4.11µM*
O=C(Nc1ccc(S(=O)(=O)Nc2ccc(F)cc2)cc1)c1ccc(CN2CCOCC2)cc1,?,3.9%,.,3.66µM*,-17.9%,-2.3,-3.6%,-7.6%,.
CC(C)(C)c1ccc(-n2ncc3c2CCCC3NC(=O)c2ccncc2)cc1 (stereo unspecified),.,-0.3%,1.2%,2.59µM*,-12.2%,0.2,?,-5.5%,8.2µM*
Cc1ccc(S(=O)(=O)NCc2ccncc2)cc1,13.4%,2.0%,-2.7%,2.59µM*,-5.5%,-0.5,2.7%,-7.0%,18.4µM*
CN(C)CCNC(=O)c1cc2c(s1)-c1ccc(Cl)cc1SC2,?,-3.0%,4.9%,5.8µM*,4.0%,-1.0,-1.4%,?,0.013µM*

# Screening results (PubChem BioAssay)
